{
  "source": "PubChem BioAssay AID743397",
  "about": "(Broad Institute, 2014)",
  "note": "Among all 340,000 compounds or so, about 330 (0.097%) were called active. The full list was thinned out, with actives kept by preference. Values without a mark were called inactive.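 Rule for the calls: active = mean replicate inhibition of at least 30% and at least 1% of replicates passing that level; inconclusive = only one of the two criteria is met; inactive = neither criterion is met.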",
  "data": [
    {"tested_on": "Voltage-dependent L-type calcium channel subunit alpha-1D (CaV1.3) ICDI/IQ interaction", "test": "Primary screen for inhibitors of IQ motif and Ca2+-dependent inactivation inhibitor domain binding in CACNA1D, Förster resonance energy transfer in living cells, single-concentration test (AID 743397);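 note: 0% = median of the neutral control wells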", "conditions": "HEK cells, CFP/YFP FRET ICDI-IQ, plate reader, 10 min; at 12.3 µM; hits give high values; percent FRET-ratio fall versus neutral wells", "values": [
      {"smiles": "Oc1cccc2cc(-c3ccncc3)cnc12", "inhibition": "-5%"},
      {"smiles": "CCc1c(-c2ccccc2OC)ncn1CCc1ccccc1OC", "inhibition": "-9.61%"},
      {"smiles": "O=C(N[C@H](Cc1ccccc1)C(=O)N1CCCN(Cc2cccs2)CC1)[C@H]1O[C@@H](n2ccc(=O)[nH]c2=O)[C@H](O)[C@@H]1O", "inhibition": "-3.41%"},
      {"smiles": "Cc1cccc(N2CCN(C(=O)C3CCN(S(=O)(=O)c4cnc[nH]4)CC3)CC2)c1C", "inhibition": "-5.87%"},
      {"smiles": "Cc1noc(C)c1NC(=O)Nc1ccc2c(c1)C(=O)N([C@H](C)CO)C[C@H](C)[C@H](CN(C)Cc1ccncc1)OCCCC[C@@H](C)O2", "inhibition": "-5.78%"},
      {"smiles": "CCOC(=O)c1cccc(NC(=O)C2CCCN(S(=O)(=O)c3cnc[nH]3)C2)c1", "note": "(centres undefined)", "inhibition": "-9.58%"},
      {"smiles": "O=C(N[C@H](C(=O)N1CCC[C@H]1C(=O)NCCc1ccccc1Cl)c1ccccc1)c1ccccc1", "inhibition": "-4.64%"},
      {"smiles": "COC(=O)[C@@]12C[C@@H](CC(=O)NCCCCc3ccccc3)C(=O)N(CCc3ccc(OC)c(OC)c3)C1=CCC(C)(C)C2", "inhibition": "-8.1%"},
      {"smiles": "COc1ccc(NC(=O)N(C)C[C@@H]2OCCCC[C@@H](C)Oc3ccc(NC(=O)NC4CCCCC4)cc3C(=O)N([C@H](C)CO)C[C@@H]2C)cc1", "inhibition": "-5.46%"},
      {"smiles": "CN(C)C(=O)N1CCN(C(=O)[C@@H](Cc2ccccc2)NC(=O)[C@H]2O[C@@H](n3ccc(N)nc3=O)[C@H](O)[C@@H]2O)CC1", "inhibition": "-3.39%"},
      {"smiles": "CC1CCN(CCCn2c(SCC(=O)NC3CCCC3)nc3ccccc3c2=O)CC1", "inhibition": "-1.93%"},
      {"smiles": "COC(=O)Cc1nnn2c1[C@H](C)[C@H](c1ccccc1Br)OCC2", "inhibition": "-6.7%"},
      {"smiles": "CC(=O)Nc1cccc(-c2cc(NC=O)c3ncc(-c4ccc(F)c(Cl)c4)n3c2)c1", "inhibition": "-10.8%"},
      {"smiles": "CCOc1ccc(C2C3=C(CCCC3=O)N(CC(=O)O)C3=C2C(=O)CCC3)cc1", "inhibition": "-13.8%"},
      {"smiles": "CCS(=O)(=O)c1ccc(O)c(NC(=O)COc2ccc(Cl)cc2)c1", "inhibition": "-1.51%"},
      {"smiles": "CC(=O)C1=C(C)N(Cc2ccccc2)C(=S)NC1c1cccc(Br)c1", "note": "(centres undefined)", "inhibition": "-5.09%"},
      {"smiles": "Nc1[nH]c(C(=O)c2ccccc2)c(-c2ccc(Cl)cc2Cl)c1C(=O)c1ccccc1", "inhibition": "-17.7%"},
      {"smiles": "Cc1ccccc1C(=O)N[C@H](C(=O)N1CCC[C@H]1C(=O)NCc1ccccc1)C(C)C", "inhibition": "-3.3%"},
      {"smiles": "COC(=O)c1c(-c2ccc(OC)cc2)c2c(c3c4ccccc4n(S(=O)(=O)c4ccc(C)cc4)c13)C(=O)N(C)C2", "inhibition": "-10.3%"},
      {"smiles": "COc1ccc(C2CC(c3cccs3)=NN2c2nc(C)c(C(C)=O)s2)cc1OC", "note": "(centres undefined)", "inhibition": "168% (active)"},
      {"smiles": "COCCCn1c(C(=O)NC2CCCCC2)cc2c(=O)n3cccc(C)c3nc21", "inhibition": "-7.34%"},
      {"smiles": "COC(=O)[C@]12C[C@H](CC(=O)NCc3cccc(C(F)(F)F)c3)C(=O)N(Cc3ccc4c(c3)OCO4)C1=C[C@H](COCc1ccccc1)O[C@@H]2C", "inhibition": "-9.09%"},
      {"smiles": "CC(C)(C)n1nc(C2CC2)c(Br)c1NC(=O)c1ccccc1F", "inhibition": "-11.7%"},
      {"smiles": "Cc1nc(NC(=O)C(C)(C)C)sc1[N+](=O)[O-]", "inhibition": "-3.6%"},
      {"smiles": "NC(=O)c1ncn([C@@H]2O[C@H](C(=O)O)[C@@H](O)[C@H]2O)n1", "inhibition": "-4.52%"},
      {"smiles": "CC(=O)c1ccc(S(=O)(=O)NCC2CCN(C(=O)C(=O)c3cccs3)CC2)cc1", "inhibition": "-7.65%"},
      {"smiles": "COC(=O)C1=C(C)N(Cc2ccc(F)cc2)C(=S)NC1c1cccc(Cl)c1", "note": "(centres undefined)", "inhibition": "-2.29%"},
      {"smiles": "CCCCOCCCNC(=O)C[C@@H]1C[C@@]2(C(=O)OC)CCCCC=C2N(CCC2=CCCCC2)C1=O", "inhibition": "-3.67%"},
      {"smiles": "Brc1ccc(COCCc2cn(Cc3ccccc3)c3ccccc23)cc1", "inhibition": "-2.59%"},
      {"smiles": "O=[N+]([O-])c1cccc(Nc2c3ccccc3nc3ccccc23)c1", "inhibition": "87.1% (active)"},
      {"smiles": "COc1cccc(CNC(=O)[C@H]2CCCN2C(=O)[C@H]2CCCN2C(=O)C2CCCCC2)c1", "inhibition": "-4.37%"},
      {"smiles": "Nc1ncnc2c1ncn2[C@@H]1O[C@H](C(=O)N[C@@H](CCc2ccccc2)C(=O)N2CCCN(Cc3cccs3)CC2)[C@@H](O)[C@H]1O", "inhibition": "-9.97%"},
      {"smiles": "CCN1C(=O)N[C@@H]2C[C@H](C(=O)N3CCCC3)[C@H](C)[C@H](c3ccccc3)C[C@@H]21", "inhibition": "-3.87%"},
      {"smiles": "N#Cc1ccc(OCCCN2CCC(C(O)(c3ccccc3)c3ccccc3)CC2)c(F)c1", "inhibition": "-9.35%"},
      {"smiles": "N#Cc1cccc(C(=O)NCC2CCN(C(=O)C(=O)c3cc4ccccc4o3)CC2)c1", "inhibition": "-8.07%"},
      {"smiles": "COc1ccc(-c2cc(NC=O)c3ncc(-c4cc(OC)c(OC)c(OC)c4)n3c2)c(OC)c1", "inhibition": "-3.57%"},
      {"smiles": "COc1cccc(CNC(=O)[C@H]2CCCN2C(=O)[C@H]2CCCN2C(=O)c2cc(F)cc(F)c2)c1", "inhibition": "-7.03%"},
      {"smiles": "COc1ccc(S(=O)(=O)Nc2ccc3c(c2)C(=O)N([C@H](C)CO)C[C@H](C)[C@@H](CN(C)C)OCCCC[C@H](C)O3)cc1", "inhibition": "-5.26%"},
      {"smiles": "O=C(NCc1ccccc1)[C@@H]1CCCN1C(=O)[C@@H](NS(=O)(=O)c1ccc(F)cc1F)C1CCCCC1", "inhibition": "-2.67%"},
      {"smiles": "O=S(=O)(c1cccs1)N1CCCc2nc(-c3ccc(Br)cc3)ccc21", "inhibition": "-8.65%"},
      {"smiles": "Cc1ccc(C)c(N2C(=O)CS/C2=N\\NC(=O)c2ccccc2Cl)c1", "inhibition": "-8.17%"},
      {"smiles": "CCCCOCC1CN(CCCC)S(=O)(=O)c2c(Oc3ccc(F)cc3)cccc2O1", "note": "(centres undefined)", "inhibition": "-7.83%"},
      {"smiles": "CCCCCCCCN1C(=O)[C@@H](CC(=O)N2CCN(C(=O)OCC)CC2)C[C@@]2(C(=O)OC)C1=C[C@H](C1CCCC1)O[C@@H]2C", "inhibition": "-9.25%"},
      {"smiles": "CC(C)CNc1cccc2c1S(=O)(=O)N[C@H](CC(C)C)CO2", "inhibition": "-5.08%"},
      {"smiles": "CC1CCN(C(=O)c2ncn3c2C(=O)N[C@@H](C)C3)CC1", "inhibition": "-3.16%"},
      {"smiles": "COC(=O)C1=C(C)N(Cc2cccc(C(F)(F)F)c2)C(=NCc2cccc(C(F)(F)F)c2)NC1c1ccccc1C(F)(F)F", "note": "(centres undefined)", "inhibition": "-2%"},
      {"smiles": "CN1C(=O)C(Br)(Br)CC1c1cccnc1", "note": "(centres undefined)", "inhibition": "-4.22%"},
      {"smiles": "C=CCN=C1NC(c2ccccc2)C(C(=O)OC)=C(C)N1Cc1ccc(C(F)(F)F)cc1", "note": "(centres undefined)", "inhibition": "-6.18%"},
      {"smiles": "O=C1Nc2ccccc2C1=NN=Cc1ccco1", "inhibition": "-4.56%"},
      {"smiles": "c1ccc2cc3c(NCCN4CCOCC4)ccnc3cc2c1", "inhibition": "147% (active)"},
      {"smiles": "CNC(=S)NNC(=O)c1ccc(N(C)C)cc1", "inhibition": "-4.61%"},
      {"smiles": "COc1ccc(C2=CN(Cc3ccccc3)C(c3ccc(OC)cc3)CC2=O)cc1", "note": "(centres undefined)", "inhibition": "-3.32%"},
      {"smiles": "O=C(Nc1cccc([N+](=O)[O-])c1)Nn1cnnc1", "inhibition": "-5.3%"},
      {"smiles": "CC[C@H](C)[C@H]1CNC(=O)C(=O)N1CC1CCN(CCc2ccc(OC)c(OC)c2)CC1", "inhibition": "-5.2%"},
      {"smiles": "COc1ccc(-c2ccccc2C2Cc3nnccc3CN2C(=O)Nc2ccccc2)cc1", "note": "(centres undefined)", "inhibition": "-4.58%"},
      {"smiles": "C[C@H](O)[C@@H]1C(=O)N2CCc3c([nH]c4c(-c5ccc6c(c5)OCO6)cccc34)[C@@H]2C[C@@H]1N(C)C(=O)c1ccco1", "inhibition": "-4.05%"},
      {"smiles": "COC(=O)C1=C(C)N(Cc2ccc(C(F)(F)F)cc2)C(=NCc2ccccc2)NC1c1ccccc1C(F)(F)F", "note": "(centres undefined)", "inhibition": "-9.62%"},
      {"smiles": "COCc1[nH]nc2c1C(c1ccccc1)N(c1ccccc1)C2=O", "note": "(centres undefined)", "inhibition": "-4.04%"},
      {"smiles": "O=C(NN=Cc1ccco1)C(=O)Nc1ccc(Cl)c([N+](=O)[O-])c1", "inhibition": "-13%"},
      {"smiles": "Clc1cccc2c1C1CC2CCN1Cc1ccccc1", "note": "(centres undefined)", "inhibition": "-3.78%"},
      {"smiles": "Cc1[nH]nc2c1C(c1ccc(Br)cc1)NC2=O", "note": "(centres undefined)", "inhibition": "-4.02%"},
      {"smiles": "Cc1ccc(O)c(NC(=S)NC(=O)COc2ccc(Br)cc2)c1", "inhibition": "40.4% (active)"},
      {"smiles": "C[C@@H](CN1C2=NC[C@@H](Cc3ccccc3)N2C[C@H]1Cc1ccc(O)cc1)NC(=O)CCC1CCCCC1", "inhibition": "-5.25%"},
      {"smiles": "Cc1cc(NCCc2c[nH]c3ccccc23)ccc1Oc1cccnc1", "inhibition": "-8.52%"},
      {"smiles": "O=C(C(=O)N1CCC(CNC(=O)c2cccnc2Cl)CC1)c1cccs1", "inhibition": "-10.2%"},
      {"smiles": "CC1(C)OC(=O)C2=C(CC(CCc3ccccc3)OC2c2ccc(Cl)cc2)O1", "note": "(centres undefined)", "inhibition": "-9.52%"},
      {"smiles": "Cc1cc(N2CCN(C(=O)OC(C)(C)C)C[C@H]2C)ccc1N1CCN(Cc2ccccc2)[C@H](C)C1", "inhibition": "-7.25%"},
      {"smiles": "COC(=O)C1=C(C)NC(=S)NC1c1ccc(OC)cc1", "note": "(centres undefined)", "inhibition": "-4.39%"},
      {"smiles": "Cc1ccc(C)c(CN2CCC(CNC(=O)C3CCCN(c4ncnc5c4nc4n5CCCCC4)C3)CC2)c1", "note": "(centres undefined)", "inhibition": "-13.7%"},
      {"smiles": "O=S1(=O)c2ccc(Br)cc2-n2nncc2CN1Cc1cccc(Cl)c1", "inhibition": "-9.71%"},
      {"smiles": "Fc1ccc(-c2ccc(NCCN3CCOCC3)nn2)cc1", "inhibition": "-2.08%"},
      {"smiles": "CC(=O)Nc1ccc(OC(=O)COc2ccc(Br)cc2)cc1", "inhibition": "-4.58%"},
      {"smiles": "Cc1cc(NC(C)C)n2c(nc3ccccc32)c1C#N", "inhibition": "-0.654%"},
      {"smiles": "CCOC(=O)Cn1c2c(n(-c3ccc(F)cc3)c1=O)C=C(c1ccccc1)[C@@H](C)C(C(=O)N(C)C1CCCCC1)=C2", "inhibition": "-5.25%"}
    ]}
  ]
}
